Bioassay records as filed in PubChem BioAssay.
Compounds with a hit are over-represented: about 2.5% of the library has one in this group of screens.
VACV Venus inh = vaccinia inhibition (Venus reporter); Vaccinia virus Venus reporter expression, fluorescence; AID 720580; 0.46% of 330,000 active; Potency, µM (series often up to 36.5 µM), without a hit: at the highest dose activity change, negative = inhibition, usual class: inhibitors; calls by dose curve; tested in A549 cells; also: nearly all actives have a fitted effect of over 30% in size
Vaccinia mCherry = vaccinia inhibition (mCherry reporter) | Vaccinia virus mCherry reporter infection, fluorescence | Potency, µM (top dose mostly 36.5 µM), for the others: top-dose activity change, negative = inhibition, usual class: inhibitors | 0.63% of 310,000 active; calls by dose curve; tested in A549 cells; also: nearly all actives have a fitted effect of over 35% in size
MARV entry inh = inhibitors of Marburg virus binding or cell entry; Potency, µM (highest dose often 37.8 µM), for inactives: top-dose activity change, negative = inhibition, actives largely listed as inhibitors; AID 540276; 1.8% of 300,000 active; Marburg virus pseudotyped entry inhibition, cell reporter; calls by dose curve; tested in HEK293 cells
LASV entry inh = inhibitors of Lassa virus binding or cell entry; Lassa virus pseudotype entry inhibition, cell reporter; Potency, µM (top dose mostly 37.9 µM), for inactives: at the highest dose activity change, negative = inhibition, most hits filed as inhibitors; 1.2% of 300,000 active; AID 540256; calls by dose curve; tested in HEK293 cells; also: nearly all actives have a fitted effect of over 50% in size
* hit, by the source's call; [ ] = another dose, or the depositor's remark. % is scaled to controls: 0 for no effect and ±100 for the full control effect; potency is read from the fitted curve at half-maximal effect.

`O=C(NCCN1CCCCC1)c1cc(OCC(F)(F)F)ccc1OCC(F)(F)F` gave VACV Venus inh -4.0%, Vaccinia mCherry inconclusive, MARV entry inh -12.0% and LASV entry inh -25.9%.
CC(C)NC(=O)c1cn([C@H]2CC[C@@H](NC(=O)/C=C/c3cccs3)CC2)nn1 was read as VACV Venus inh -17.4% and Vaccinia mCherry -0.5%.
For COC(=O)c1cccc(Nc2nc(-c3cccnc3)nc3ccccc23)c1 the results were VACV Venus inh -24.0%, Vaccinia mCherry -15.0%, MARV entry inh inconclusive and LASV entry inh -14.9%[46.1 µM].
`CC(C)(C)NC(=O)NC(=O)COc1ccc(Br)cc1Br` gave VACV Venus inh -24.6%, Vaccinia mCherry -21.1%, MARV entry inh inconclusive and LASV entry inh 5.8µM*.
`Oc1ccc(/C(Cc2ccccn2)=N\Nc2ccccc2)c(O)c1` gave VACV Venus inh -21.5%, Vaccinia mCherry -26.7%, MARV entry inh 8.91µM* and LASV entry inh inconclusive.
COc1ccc2c(c1O)-c1cc(O)cc3c1[C@@H](C2)N(C)CC3 was read as VACV Venus inh -11.4% and Vaccinia mCherry -8.9%.
For CC(C)=CCC/C(C)=C/CO/N=C1\C[C@@H](O)[C@@H](O)[C@@H]2[C@@H]3C(=O)N(c4cccc(Oc5ccccc5)c4)C(=O)[C@@H]3CC[C@@H]12 the results were MARV entry inh 26.1%[14.2 µM].
Fc1ccc(CCNc2ncnc3nc[nH]c23)cc1 was read as VACV Venus inh inconclusive and Vaccinia mCherry -19.1%.
For O=c1ccc2c(o1)/C(=C/C=C(Cl)Cl)CCC2 the results were VACV Venus inh inconclusive, Vaccinia mCherry 10µM*, MARV entry inh -6.0% and LASV entry inh -2.6%.
For CCn1nc2cc(C(=O)NCC34CC5CC(CC(C5)C3)C4)ccc2c1OC the results were VACV Venus inh -24.4% and Vaccinia mCherry -24.5%.
Screening CSc1nc(N)c2ncn([C@@H]3O[C@H](COP(=O)(O)OP(=O)(O)O)C(O)[C@H]3O)c2n1 (stereo partly drawn) returned MARV entry inh 8.3% and LASV entry inh 23.6%.
`O=C(N/N=C/c1ccc(O)c2ncccc12)c1cccc(Br)c1` gave VACV Venus inh inconclusive, Vaccinia mCherry inconclusive, MARV entry inh 13µM* and LASV entry inh inconclusive.
`CN(C)c1ccc(/C=C/c2c(Br)cnc3ccccc23)cc1` gave VACV Venus inh -17.8% and Vaccinia mCherry -17.2%.
Cc1ccc([C@H]2/C(=C(\O)c3ccc(OC(C)C)cc3)C(=O)C(=O)N2CCN2CCOCC2)cc1 was read as MARV entry inh 0.0%.
For CCCS(=O)(=O)Nc1ccc(Nc2c3ccccc3nc3ccccc23)c(OC)c1 the results were VACV Venus inh inconclusive, Vaccinia mCherry inconclusive, MARV entry inh inconclusive and LASV entry inh 0.708µM*.
For Fc1ccc(COc2cccc(CNCc3ccncc3)c2)cc1 the results were VACV Venus inh -15.1%, Vaccinia mCherry -26.4%, MARV entry inh 6.31µM* and LASV entry inh -10.9%.
For CC(=O)c1ccc(F)c(-c2cc(C)cc3c2OC(CNC(=O)c2cccnc2)C3)c1 (stereo not drawn) the results were VACV Venus inh -14.5% and Vaccinia mCherry -14.1%.
For Cc1sc2ncnc(N/N=C/c3ccccc3O)c2c1C the results were VACV Venus inh inconclusive, Vaccinia mCherry 3.55µM*, MARV entry inh 3.16µM* and LASV entry inh 10.3µM*.
Cc1ccc(Nc2nc(-c3ccncc3)nc3ccccc23)cc1 was read as VACV Venus inh -1.3%, Vaccinia mCherry inconclusive, MARV entry inh 2.24µM* and LASV entry inh 1.0%.
For C=CCn1c(SCC(N)=O)nc2ccccc2c1=O the results were VACV Venus inh -14.6% and Vaccinia mCherry 30.9%.
`O=C(COc1ccccc1Cl)Nc1nc2c(s1)CCCC2` gave VACV Venus inh 9.1%, Vaccinia mCherry 19.7%, MARV entry inh inconclusive and LASV entry inh inconclusive.
Screening COc1ccccc1C1c2ccc3ccccc3c2Oc2ncn(CCN(C)C)c(=N)c21 (stereo not drawn) returned VACV Venus inh inconclusive, Vaccinia mCherry -20.1%, MARV entry inh 2.82µM* and LASV entry inh inconclusive.
`COc1ccc(NC(=S)N(CCc2c(C)[nH]c3ccccc23)Cc2ccco2)cc1` gave VACV Venus inh -14.1%, Vaccinia mCherry -3.5%, MARV entry inh 13µM* and LASV entry inh inconclusive.
For Cc1ccc2nc(-c3ccccn3)c(NC3CCCC3)n2c1 the results were VACV Venus inh -28.2%, Vaccinia mCherry 12.6µM*, MARV entry inh inconclusive and LASV entry inh inconclusive.
For Cc1ccc(C(=O)NC2CCN(CC(=O)Nc3cccc([N+](=O)[O-])c3)CC2)cc1 the results were VACV Venus inh -3.4%, Vaccinia mCherry -0.6%, MARV entry inh 0.794µM* and LASV entry inh -9.8%.
`CCc1ccc(NC(=O)c2ccc(F)c(S(=O)(=O)NCC3COc4ccccc4O3)c2)cc1` (stereo not drawn) gave VACV Venus inh inconclusive, Vaccinia mCherry -22.4%, MARV entry inh 11.6µM* and LASV entry inh 16.4µM*.
For CC(Oc1ccc(Cl)cc1Cl)C(=O)Nc1ccc2oc(-c3ccncc3)nc2c1 (stereo not drawn) the results were MARV entry inh 2.06µM* and LASV entry inh inconclusive.
COc1ccc(F)c(CN2CCOc3ccc(CN4CCC(O)(c5cccnc5)CC4)cc3C2)c1 was read as VACV Venus inh -8.2% and Vaccinia mCherry -19.6%.
Cc1ccc(S(=O)(=O)N2CCC(=O)N(CCOCc3ccc(C(F)(F)F)cc3)CC2)cc1 was read as VACV Venus inh inconclusive, Vaccinia mCherry inconclusive, MARV entry inh 16.4µM* and LASV entry inh inconclusive.
Screening Nc1cccc2[nH]cnc12 returned VACV Venus inh -16.2% and Vaccinia mCherry inactive.
`CNC(=O)CCc1nc(-c2ccc(C(C)(C)C)cc2)no1` gave VACV Venus inh -26.2%, Vaccinia mCherry -2.6%, MARV entry inh 0.891µM* and LASV entry inh inconclusive.
Screening CCCCCCN1C[C@@H](n2cc(-c3ccc(F)cc3)nn2)[C@H](O)C[C@H]1c1ccccc1 returned MARV entry inh 15.8µM*.
CC(C)CC(C)N (stereo not drawn) was read as VACV Venus inh -14.8% and Vaccinia mCherry -13.7%.
`Nc1nc(-c2ccccc2)c(-c2ccc([N+](=O)[O-])cc2)s1` gave VACV Venus inh inconclusive and Vaccinia mCherry 22.4µM*.
Screening COc1ccc(S(=O)(=O)Nc2cc3c4c(oc3c3ccccc23)CC(C)(C)CC4=O)cc1 returned MARV entry inh 14.6µM* and LASV entry inh inconclusive.
Screening O=C(c1ccccc1)c1ccccc1N/C=C/c1nnnn1-c1ccccc1 returned VACV Venus inh -21.8%, Vaccinia mCherry -5.0%, MARV entry inh inconclusive and LASV entry inh 13µM*.
`CCN(CC)CCNc1ccnc2cc(Cl)ccc12` gave MARV entry inh 2.91µM* and LASV entry inh -17.5%.
`CSc1ccc(/C=C2\C=Cc3cc([N+](=O)[O-])ccc32)cc1` gave VACV Venus inh -10.6% and Vaccinia mCherry -12.9%.
CC1CCCCN1Cc1c(O)ccc2c(=O)c(-c3ccccc3Cl)c(C(F)(F)F)oc12 (stereo not drawn) was read as VACV Venus inh 5.1%, Vaccinia mCherry -5.4%, MARV entry inh inconclusive and LASV entry inh -4.3%[46.1 µM].
Screening Cc1cccc(-n2c(C)nnc2SCC(=O)NC(C)c2ccco2)c1 (stereo not drawn) returned VACV Venus inh -15.8% and Vaccinia mCherry -19.8%.
